The structures appear in SMILES notation. Several values for one entry are separate records, joined by “and”; a condition that tells them apart may be missing. Equal entries are not always repeated. Activity calls are given as the source filed them. Cut-off read from the data, not from the text of the source: active = fold change permeability below about 0.7 or above about 1.3; inactive = in between.

We go through 36 compounds from PubChem BioAssay.

A short description of this test: compounds altering in vitro BBB leakiness – cell-based, FITC-avidin fluorescence, HTS, primary screen (AID 1963498). Note: test concentration not given here. Particulars: brain endothelial barrier, actives lie on both sides.
Regarding `CC(=O)OCC1=C(C(=O)[O-])N2C(=O)[C@@H](NC(=O)CCC[C@@H](N)C(=O)[O-])[C@H]2SC1.[Zn+2]`, the fold change permeability was 1 (inactive). As for `CNCC(O)c1ccc(O)cc1` (stereo unspecified), the fold change permeability is 0.7 (active). For the compound `CCC1(C2=NCCN2)Cc2ccccc2O1` (stereo unspecified), the fold change permeability was 1 (inactive). On to `NCC(CP(=O)(O)O)c1ccc(Cl)cc1` (stereo unspecified), for which the fold change permeability was 1 (inactive).

As for `CP(=O)(O)C1=CCNCC1`, the fold change permeability is 1.4 (active). Take `CC[N+](CC)(CC)CC`: the fold change permeability is 1.1 (inactive). With `Cc1ccc2c(c1)C1(CCN(CCc3nc(-c4ccccc4)oc3C)CC1)OC(=O)N2`, the fold change permeability is 1 (inactive).

With `c1ccc(C[N+]23CN4CN(CN(C4)C2)C3)cc1`, the fold change permeability is 0.7 (active). As to `Clc1ccc(C(c2ccc(Cl)cc2)n2cc[n+](CC(OCc3ccc(Cl)cc3Cl)c3ccc(Cl)cc3Cl)c2)cc1` (stereo unspecified), the fold change permeability is 1.3 (active).

For the compound `O=C(CCCN1CCC2(CC1)C(=O)NCN2c1ccccc1)c1ccc(F)cc1`, the fold change permeability was 1 (inactive). `COC(=O)N1CCN(C(=O)Cc2ccc(Cl)c(Cl)c2)C(CN2CCCC2)C1` (stereo unspecified): the fold change permeability was 1.3 (active). Take `CS(=N)(=O)CC[C@H](N)C(=O)O` (stereo partly specified): the fold change permeability was 0.8 (inactive). In the case of `C[N+]1(C)CCOC(O)(c2ccc(-c3ccc(C4(O)C[N+](C)(C)CCO4)cc3)cc2)C1` (stereo unspecified), the fold change permeability is 1.1 (inactive). As for `Oc1ccc2c3c1O[C@H]1c4[nH]c5ccccc5c4C[C@@]4(O)[C@@H](C2)N(CC2CC2)CC[C@]314`, the fold change permeability was 1 (inactive).

Regarding `CC[C@@]1(O)C(=O)OCc2c1cc1n(c2=O)Cc2cc3ccccc3nc2-1`, the fold change permeability is 1.4 (active). Consider `N[C@@]1(C(=O)O)CC[C@@H](C(=O)O)C1`, for which the fold change permeability is 1 (inactive).

`CC(C)NC(C)Cc1ccc(I)cc1` (stereo unspecified): the fold change permeability was 1.8 (active). For the compound `CC(C)Oc1cccnc1N(C)C1CCN(Cc2ccccc2)CC1`, the fold change permeability is 1.5 (active).

For `CC(Cc1ccc(OCC(=O)O)cc1)NCC(O)c1cccc(Cl)c1` (stereo unspecified), the fold change permeability is 1 (inactive).

As for `NC(N)=NOCC[C@H](N)C(=O)O`, the fold change permeability is 1 (inactive) and 0.8 (inactive). For `C=CCN1C[C@H](C)N([C@H](c2ccc(C(=O)N(CC)CC)cc2)c2cccc(OC)c2)C[C@H]1C`, the fold change permeability was 0.7 (active).

Take `CCN(CC)c1ncnc2c1ncn2[C@@H]1O[C@H](COP(=O)(O)OP(=O)(O)C(Br)(Br)P(=O)(O)O)[C@@H](O)[C@H]1O`: the fold change permeability is 1.1 (inactive). Consider `COc1cc([C@@H]2c3cc4c(cc3[C@H](O)[C@H]3COC(=O)[C@H]23)OCO4)cc(OC)c1OC`, for which the fold change permeability was 1.2 (inactive). Regarding `O=C(O)c1nn(Cc2ccc(Cl)cc2Cl)c2ccccc12`, the fold change permeability was 1.9 (active). For the compound `CN1C(=O)CCS(=O)(=O)C1c1ccc(Cl)cc1` (stereo unspecified), the fold change permeability was 1.3 (active).

Turning to `CO[C@H]1CC[C@@H](O[C@H]2C[C@H]([C@]3(C)CC[C@]4(C[C@H](O)[C@@H](C)[C@@H]([C@@H](C)/C=C(\C)C(=O)[C@H](C)C[C@H](C)C(=O)O)O4)O3)O[C@]3(O[C@@H]([C@H]4O[C@@](O)(CO)[C@H](C)C[C@@H]4C)C[C@@H]3C)[C@@H]2C)O[C@@H]1C`, the fold change permeability is 1.3 (active). The value for `Cc1ncc(CNC(=O)N(CCCl)N=O)c(N)n1` was 0.9 (inactive); that for `Cc1cccc(C)c1NC(=O)CN1CCCC1=O` was 1 (inactive); that for `NCC(CC(=O)O)c1ccc(Cl)cc1` (stereo unspecified) was 1.1 (inactive). To `COC(=O)[C@@H](N)CCCN=C(N)N[N+](=O)[O-]` belongs 0.9 (inactive). Take `CC(C(O)c1ccc(O)cc1)N1CCC(Cc2ccccc2)CC1` (stereo unspecified): the fold change permeability is 1.3 (active). On to `COc1ccc2c(c1OC)C(=O)O[C@H]2[C@@H]1c2cc3c(cc2CCN1C)OCO3`, for which the fold change permeability is 1.2 (inactive). With `Clc1ccc(C(Cn2ccnc2)OCc2csc3c(Cl)cccc23)c(Cl)c1` (stereo unspecified), the fold change permeability is 1.2 (inactive). As for `COc1ccc(C(CN(C)C)C2(O)CCCCC2)cc1` (stereo unspecified), the fold change permeability was 1 (inactive).

In the case of `CC(C)(C)c1o[nH]c(=O)c1CC(N)C(=O)O` (stereo unspecified), the fold change permeability is 1.1 (inactive).

For `CN1CCC(c2c[nH]c3ccc(O)cc23)CC1`, the fold change permeability was 1 (inactive).
